In all, about 110,000 compounds were measured (“z-score”: median about -0.1, highest 2% from about 2 on). The entries come from a sample that favours the highest values as a whole. Calls of active or inactive are those of the source.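 How the source made its calls: active means z-score in the third read window above 3 or below -3; inactive means the rest.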

The assay deals with Metabotropic glutamate receptor 8 (Rattus norvegicus) (UniProt P70579). As to the kind of experiment: rat mGluR8 modulators via GIRK flux, primary screen, cell-based, thallium flux, HTS (AID 488969). Particulars: HEK293 rat mGluR8, GIRK (G protein-gated inwardly rectifying potassium channel) thallium flux, FluoZin2; at 10 µM; stronger effect = higher value; submaximal glutamate (EC20) added with thallium.
Sequence of Metabotropic glutamate receptor 8 (Rattus norvegicus) (P70579 whole entry, looked up): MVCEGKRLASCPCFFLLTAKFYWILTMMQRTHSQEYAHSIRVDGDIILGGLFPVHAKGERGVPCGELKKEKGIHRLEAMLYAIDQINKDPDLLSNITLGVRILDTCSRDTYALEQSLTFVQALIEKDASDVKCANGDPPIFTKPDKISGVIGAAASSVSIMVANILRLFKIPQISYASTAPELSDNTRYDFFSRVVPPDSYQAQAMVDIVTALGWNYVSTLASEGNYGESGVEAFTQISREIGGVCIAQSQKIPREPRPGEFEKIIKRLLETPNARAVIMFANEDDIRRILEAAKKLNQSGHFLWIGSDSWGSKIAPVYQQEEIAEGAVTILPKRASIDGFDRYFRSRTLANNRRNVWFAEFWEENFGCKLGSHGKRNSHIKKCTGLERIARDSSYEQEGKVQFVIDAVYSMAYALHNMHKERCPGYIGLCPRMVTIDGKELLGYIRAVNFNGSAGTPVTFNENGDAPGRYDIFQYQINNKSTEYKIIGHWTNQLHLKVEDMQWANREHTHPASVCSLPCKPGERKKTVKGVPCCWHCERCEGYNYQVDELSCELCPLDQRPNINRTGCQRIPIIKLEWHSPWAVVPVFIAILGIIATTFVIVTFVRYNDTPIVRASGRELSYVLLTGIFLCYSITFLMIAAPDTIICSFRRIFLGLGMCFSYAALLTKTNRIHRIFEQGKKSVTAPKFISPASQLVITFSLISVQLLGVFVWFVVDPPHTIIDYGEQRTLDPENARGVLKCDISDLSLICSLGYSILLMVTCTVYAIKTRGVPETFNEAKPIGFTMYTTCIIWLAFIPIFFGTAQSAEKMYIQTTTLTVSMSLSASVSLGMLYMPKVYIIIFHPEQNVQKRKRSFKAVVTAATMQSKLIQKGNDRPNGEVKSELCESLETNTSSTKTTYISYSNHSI
Consider `CS(=O)(=O)N(CC(=O)N1CCN(c2ccccc2)CC1)c1ccc(Cl)c(C(F)(F)F)c1`, for which the z-score was -0.0753.

In the case of `OCCNc1ncnc2c1c(-c1ccccc1)c(-c1ccccc1)n2Cc1ccco1`, the z-score was -0.463.

For `O=C(N/N=C1/C(=O)c2cccc3cccc1c23)c1ccc(Cl)cc1`, the z-score was 3.2 (active).

Consider `CC1Oc2ccccc2N(CC(=O)NCCc2ccccc2)C1=O` (stereo not drawn), for which the z-score was determined as 2.08.

In turn, `Cc1nn(C)c(Cl)c1NC(=O)OCc1ccccc1` showed a z-score of -0.064.

As for `CCOC(=O)Cc1csc(NC(=S)NC(=O)c2ccccc2Br)n1`, the z-score was 7.57 (active).

For the molecule `Cc1sc2ncnc(SCc3ccco3)c2c1C`, the z-score is 3.43 (active).

Regarding `Cc1ccc(NC(=O)CN2CCC(C(=O)c3ccc4c(c3)OCCO4)CC2)cc1`, the z-score is -0.152.

Turning to `COc1ccc(C(=O)NN2C(=O)C3CCC(C)(C2=O)C3(C)C)cc1` (stereo not drawn), the z-score was -0.0665.

For `CC(C)CC(=O)NC(=S)Nc1nc(-c2cccc3ccccc23)cs1`, the z-score came to 2.97.

`COc1ccc(S(=O)(=O)Nc2ccccc2C(=O)NCc2ccco2)cc1` had a z-score of -0.614.

Consider `CCNC(=S)NNC(=O)c1cccc(Br)c1`, for which the z-score is 0.0953.

On to `C/C(=N\NC(=O)c1ccc(Cl)cc1)c1ccc(Br)s1`, for which the z-score is 8.88 (active).

On to `CN(C)S(=O)(=O)c1ccc(S(=O)(=O)NC2CCOC(C)(C)C2)cc1` (stereo not drawn), for which the z-score is -1.16.

Molecule `Cc1nc(CN2CCOCC2)cc(=O)[nH]1` had a z-score of 0.197.

The molecule `CCOC(=O)CCc1c(C)c2ccc(OCC(=O)N(CC)CC)c(C)c2oc1=O` returned a z-score of -0.0102.

With `C/C(=N/NC(=O)Cc1cccc2ccccc12)c1cccs1`, the z-score was -0.221.

Molecule `CCCc1cc(C(N)=S)ccn1` returned a z-score of 2.24.

With `S=C(NN=C(C1CC1)C1CC1)Nc1ccccc1`, the z-score is 4.43 (active).

`O=CN1CCN(C(C(=O)NC2CCCC2)c2ccc(Cl)cc2)CC1` (stereo not drawn) returned a z-score of 0.0147.

For `COc1cc(C(=S)N2CCCC2)ccc1O`, the z-score was 0.115.

Regarding `O=C(COC(=O)CCC1CCCC1)Nc1nc2c(F)c(F)c(F)cc2s1`, the z-score amounted to 2.48.

`Cc1ccc(NC(=O)C(=O)NNC(=O)c2ccccc2C)cc1Cl` came in with a z-score of -0.171.

`CCCN1CCC(NC(=O)Nc2ccc(OC)c(OC)c2)CC1`: the z-score was found to be 0.00828.

In turn, `O=C(CNC(=O)c1cccs1)NC1=NCCS1` had a z-score of 0.647.

In turn, `O=c1c2ccccc2[nH]c(=S)n1CCC1=CCCCC1` had a z-score of 0.577.

`CN(C)CCCNc1ncnc2c1cnn2-c1ccccc1` had a z-score of 0.0262.

Consider `CC(C)[C@H](NC(=O)OC(C)(C)C)c1nnc(SCC(=O)Nc2ccc(Br)cc2)o1`, for which the z-score was -0.355.

As to `Cc1csc(SCC(=O)NCc2cccs2)n1`, the z-score is 0.824.

In turn, `CS(=O)(=O)N(CCc1ccccc1)CC(=O)NCc1cccnc1` registered a z-score of 0.68.

The molecule `S=c1[nH]cc(-c2ccccc2)n1-c1ccccc1Cl` returned a z-score of 0.447.

Consider `CCOC(=O)c1cc(NC(=O)N(C(C)C)C(C)C)c(C)nc1C`, for which the z-score was 0.0304.

`CC1=C(C(=O)OCC2CCCO2)C(c2ccc(C)o2)C2=C(CC(c3ccc(F)cc3)CC2=O)N1` (stereo not drawn): the z-score was -3.31 (active).

As for `CCc1nc(SCc2nnc(-c3ccc(C)cc3)o2)c2c(C)c(C)sc2n1`, the z-score worked out at 2.26.

For the molecule `CC1(C)CC2CC(C)(CN2C(=O)NC(=O)c2ccccc2)C1` (stereo not drawn), the z-score was -0.259.

Turning to `Cc1ccccc1C(=O)NC(=S)Nc1ccc(Cc2ccncc2)cc1`, the z-score came to -0.501.

For the molecule `Cc1nnc(NC(=O)Cc2cccs2)s1`, the z-score was determined as 2.4.

The molecule `CCOC(=O)C1=C(C)N=C2SC(C)C(=O)N2C1c1ccc(OCC)c(OCC)c1` (stereo not drawn) gave a z-score of 0.125.

For `CCOC(=O)c1c(NC(=O)c2ccccc2N(C)S(=O)(=O)c2ccccc2)sc2c1CCCC2`, the z-score came to -0.168.

Take `O=C(/C=C/c1ccc(OCc2ccccc2)c(OCc2ccccc2)c1)c1cccnc1`: the z-score was 0.691.

`C=CCNC(=S)N1CCN(c2ccc([N+](=O)[O-])cc2)CC1` registered a z-score of 2.09.

For `CCc1cccc(CC)c1NC(=O)COC(=O)CCc1cc(OC)c(OC)c(OC)c1`, the z-score was -0.0755.

For the molecule `N=c1c(C(=O)NCc2ccco2)cc2c(=O)n3ccccc3nc2n1Cc1ccccc1`, the z-score amounted to 1.15.

For `CC(C)C[C@H](NC(=O)NCCc1ccc(Cl)cc1)C(=O)O`, the z-score is 2.58.

The molecule `Fc1ccccc1N1CCN(CC2CC3C=CC2C3)CC1` (stereo not drawn) returned a z-score of -0.343.

As to `COc1cc(NC(=O)CS(=O)(=O)c2ccc(C)cc2)cc(OC)c1OC`, the z-score is 3.72 (active).

For `COC(=O)C(C)C1Sc2ccccc2NC1=O` (stereo not drawn), the z-score was -0.34.

As to `COc1cccc(OC)c1NC(=O)CN1CCC(NC(=O)c2cccc(F)c2)CC1`, the z-score stood at -0.0108.

As for `Cc1cc(-c2n[nH]c(=S)n2/N=C/c2ccc(Br)s2)n[nH]1`, the z-score is 4.55 (active).

Molecule `CCc1cccc(NC(=O)CN(c2ccc(OC)cc2)S(=O)(=O)c2c(C)n[nH]c2C)c1` displayed a z-score of 0.317.

With `Cn1c(-c2cc3c(C(F)(F)F)nn(C)c3s2)n[nH]c1=S`, the z-score was -0.114.

The molecule `CC1=CC(C)(C)N(C(=O)CN2C(=O)c3ccccc3C2=O)c2ccc(C)cc21` came in with a z-score of 0.455.

`COc1ccc(CC(=O)NCCc2ccc(S(N)(=O)=O)cc2)cc1` registered a z-score of 0.445.

Take `CC(=O)c1ccccc1NC(=O)COC(=O)c1ccccc1NC(=O)c1ccccc1`: the z-score is 0.161.

As to `Cc1cnc(C(=O)OCC(=O)Nc2ccc(C)c(S(=O)(=O)N3CCCCC3)c2)cn1`, the z-score was -1.

Molecule `CCc1cc(-c2n[nH]c(=S)n2CC(C)C)cs1` registered a z-score of 1.12.

For the molecule `S=C(NCCc1ccccc1)N/N=C/c1c(Cl)cccc1Cl`, the z-score was 0.353.

As for `CCCCOC(=O)c1ccc(NC(=O)c2cc(Cl)ccc2OC)cc1`, the z-score was -0.0115.

Regarding `Cc1ccc(NC(=O)CCNC(=O)c2ccccc2Cl)cc1S(=O)(=O)N(C)C`, the z-score was -0.00648.

The molecule `CCOC(=O)Cc1csc(NC(=O)C2C3C=CC(C3)C2C(=O)O)n1` (stereo not drawn) came in with a z-score of -0.0933.

As for `Cc1ccc(NC(=S)c2nc3ccccc3s2)cc1`, the z-score is 0.791.

`COc1cc(C=O)c(Br)cc1OCc1ccc(C)cc1` registered a z-score of -0.101.

Take `CCN(CC)CCCNc1oc(-c2ccc(OC)c(OC)c2)nc1C#N`: the z-score is -0.222.

For the molecule `Cc1cc(NC(=O)/C=C/c2ccccc2Cl)n(-c2nc3ccccc3[nH]2)n1`, the z-score was 0.0437.

`CCOC(=O)c1c(NC(=O)OC)sc2c1CCC2` returned a z-score of 0.00121.

The molecule `COC(=O)C1=C(C)N(CCc2ccccc2)C(=O)C1` had a z-score of -0.0388.

Consider `O=C(CCSCc1ccc(Cl)cc1)NCCc1ccccc1`, for which the z-score is -0.0466.

`CCCn1c(SCC(=O)N2CCN(c3ccccc3)CC2)nc2ccccc2c1=O` yielded a z-score of -0.496.

`N#Cc1ccccc1NC(=O)COC(=O)CSc1nc2ccccc2o1` registered a z-score of -2.27.

For `COn1c(=O)c(-c2ccc(Cl)cc2)[n+]([O-])c2ccccc21`, the z-score was -0.503.

As for `O=C(NC(NNc1ccc([N+](=O)[O-])cc1)(C(F)(F)F)C(F)(F)F)c1ccccc1Cl`, the z-score worked out at -0.392.

Regarding `Cc1cc(C)c(C(=O)CSc2nnc(-c3cccnc3)n2C)c(C)c1`, the z-score is 0.116.

`Cc1ccccc1NC1=NC(=S)N(c2ccccc2)C12CCOC(C)(C)C2` (stereo not drawn): the z-score was 12.6 (active).

With `CCOc1ccc(N(CC(=O)NCC2CCCO2)C(=O)CCC(=O)Nc2ccccn2)cc1` (stereo not drawn), the z-score turned out to be -1.08.

Take `C=C1c2cc(C)ccc2NC(=O)N1c1ccc(C)cc1`: the z-score was -0.68.

The molecule `COc1ccc(-c2noc(CCC(=O)NC3CCN(Cc4ccccc4)CC3)n2)cc1` yielded a z-score of 0.924.

With `COc1ccc2cnn(Cc3ccccc3)c(=O)c2c1OC`, the z-score amounted to 0.037.

In the case of `Cc1sc(NC(=O)CSc2nnc(-c3ccc(F)cc3)o2)c(C#N)c1C`, the z-score turned out to be -0.213.

For the molecule `COc1ccc(OC)c(C(=O)CSc2nccc(-c3ccc(Br)cc3)n2)c1`, the z-score worked out at -0.268.

The molecule `O=C(CSc1nc2ccccc2n1CC(=O)N1CCCC1)Nc1nccs1` showed a z-score of 0.452.

Turning to `Cc1ccc(NC(=S)c2nc3ccccc3[nH]2)c(C)c1`, the z-score was 6.64 (active).

In the case of `COC(=O)c1[nH]c2ccccc2c1NC(=O)/C=C/c1ccc2c(c1)OCO2`, the z-score was 0.563.

For `S=c1[nH]nc(Cc2ccccc2)n1-c1ccccc1`, the z-score came to 0.938.

`O=C(COC(=O)Cc1c(Cl)cccc1Cl)NCCC1=CCCCC1` returned a z-score of -0.34.

In turn, `COc1nc(-c2ccccc2)cc(-c2ccccc2)n1` returned a z-score of 2.45.

In turn, `CCOC(=O)c1c(C)n(C)c2ccc(O)c(CN(CC)CC)c12` yielded a z-score of -2.05.

`CCn1c(SCc2nc3ccccc3c(=O)[nH]2)nc2ccccc2c1=O` came in with a z-score of -0.672.

Take `COc1ccc(C)cc1NC1=C(Cl)C(=O)N(C2CCCCC2)C1=O`: the z-score was -0.0567.

For `CC(C)=C1C2CCC1C1C(=O)N(NC(=O)COc3ccc(Cl)c(C)c3)C(=O)C21` (stereo not drawn), the z-score was -0.481.

In turn, `O=C1CCc2cc(S(=O)(=O)NC(C(=O)NCc3cccnc3)c3ccccc3)ccc2N1` (stereo not drawn) yielded a z-score of -0.174.

Turning to `c1ccc(C2(c3ccccc3)OCC(Cn3cncn3)O2)cc1` (stereo not drawn), the z-score is 0.218.

For the molecule `Cc1cccc(NC(=S)NNC(=O)c2csc3c2CCCC3)c1`, the z-score was 14 (active).

In the case of `O=C(O)CCCn1nc(C(F)(F)F)c2c1CCCCC2`, the z-score is -0.241.

Turning to `O/N=C/c1cc(Cl)ccc1OCc1ccccc1Cl`, the z-score was -0.352.

Take `O=c1cc(N2CCc3ccccc32)[nH]c(=O)n1-c1ccc(Br)cc1`: the z-score is -0.058.

For the molecule `Cc1nn(C(=O)c2ccccc2)c2c1C(=O)CC(C)(C)C2`, the z-score was 2.47.

As for `Cc1ccc(C(=O)NN(C)c2nc3ccccc3nc2C(F)(F)F)cc1`, the z-score is 0.198.

With `O=C(NCCCN1CCCCC1)c1ccc2c(c1)NC(=O)C(N1CCCCC1)S2` (stereo not drawn), the z-score was 0.905.

`CC(=O)Nc1ccc(NC(=O)CSc2ccc(C)cc2)cc1` gave a z-score of 0.00682.

As for `Cc1nnc(SCC(=O)Nc2ccccc2N2CCOCC2)s1`, the z-score was -0.0127.

The molecule `Cc1sc2ncn(CC(=O)NCCc3ccccc3)c(=O)c2c1C` yielded a z-score of 0.251.

Take `CCOC(=O)N1CCN(C(=O)CSc2ncnc3ccccc23)CC1`: the z-score was 3.04 (active).

With `CCN(CC)S(=O)(=O)c1cccc(-c2n[nH]c(=S)n2/N=C/c2ccc(C(=O)OC)cc2)c1`, the z-score is 3.19 (active).

Consider `CCC(C)NC(=O)c1ccccc1C(=O)NC(C)CC` (stereo not drawn), for which the z-score is 0.631.

Take `CC1=NN(c2ccc(C)cc2)C(=O)/C1=C\c1ccc(Br)s1`: the z-score is -0.327.

For `CCOc1ccc(Cl)cc1CNCCNCCO`, the z-score is 0.172.

Take `CC(=O)c1c(C)[nH]c(C(=O)COC(=O)CNS(=O)(=O)c2ccccc2)c1C`: the z-score is -0.187.

With `Fc1ccc(NC(=S)N2CCCc3ccccc32)cc1`, the z-score was determined as -0.143.

Turning to `Cc1ccc(/C=C2/CCc3c([nH]c4ccccc34)C2=O)cc1`, the z-score amounted to 0.107.

Turning to `CC1Cc2ccccc2N1C(=S)Nc1ccc(S(N)(=O)=O)cc1` (stereo not drawn), the z-score is 0.0257.

For `COc1cccc(C2OC(=O)c3ccccc3N2C(C)=O)c1OC(C)=O` (stereo not drawn), the z-score is 0.116.

Molecule `O=C(CSc1ccccc1)NCCSCc1ccccc1` yielded a z-score of -0.635.

Molecule `CCOC(=O)C(CCCOc1cccc(CC)c1)C(=O)OCC` registered a z-score of 0.094.

The values are drawn from PubChem BioAssay AID488969 (Vanderbilt High Throughput Screening Facility, 2010).
